We go through 12 molecules from ChEMBL document CHEMBL3988442, “University of Dundee, Small-Polar-MMV Screening Library” (2021).

Holding throughout (design): scale not given: direction of the effect not stated beside the values
For experiment [1], the target named is Protein translocase subunit SecA (Escherichia coli (strain K12)) (UniProt P10408). Briefly: Assay to Identify E. coli SecA ATPase Inhibitors. As to conditions: 30 µM. In kind it is functional.
The target in experiment [2] is T1, Ubiquitin-activating enzyme e1, putative (Leishmania donovani (strain BPK282A1)) (UniProt E9BSI1).
T1 sequence (whole entry): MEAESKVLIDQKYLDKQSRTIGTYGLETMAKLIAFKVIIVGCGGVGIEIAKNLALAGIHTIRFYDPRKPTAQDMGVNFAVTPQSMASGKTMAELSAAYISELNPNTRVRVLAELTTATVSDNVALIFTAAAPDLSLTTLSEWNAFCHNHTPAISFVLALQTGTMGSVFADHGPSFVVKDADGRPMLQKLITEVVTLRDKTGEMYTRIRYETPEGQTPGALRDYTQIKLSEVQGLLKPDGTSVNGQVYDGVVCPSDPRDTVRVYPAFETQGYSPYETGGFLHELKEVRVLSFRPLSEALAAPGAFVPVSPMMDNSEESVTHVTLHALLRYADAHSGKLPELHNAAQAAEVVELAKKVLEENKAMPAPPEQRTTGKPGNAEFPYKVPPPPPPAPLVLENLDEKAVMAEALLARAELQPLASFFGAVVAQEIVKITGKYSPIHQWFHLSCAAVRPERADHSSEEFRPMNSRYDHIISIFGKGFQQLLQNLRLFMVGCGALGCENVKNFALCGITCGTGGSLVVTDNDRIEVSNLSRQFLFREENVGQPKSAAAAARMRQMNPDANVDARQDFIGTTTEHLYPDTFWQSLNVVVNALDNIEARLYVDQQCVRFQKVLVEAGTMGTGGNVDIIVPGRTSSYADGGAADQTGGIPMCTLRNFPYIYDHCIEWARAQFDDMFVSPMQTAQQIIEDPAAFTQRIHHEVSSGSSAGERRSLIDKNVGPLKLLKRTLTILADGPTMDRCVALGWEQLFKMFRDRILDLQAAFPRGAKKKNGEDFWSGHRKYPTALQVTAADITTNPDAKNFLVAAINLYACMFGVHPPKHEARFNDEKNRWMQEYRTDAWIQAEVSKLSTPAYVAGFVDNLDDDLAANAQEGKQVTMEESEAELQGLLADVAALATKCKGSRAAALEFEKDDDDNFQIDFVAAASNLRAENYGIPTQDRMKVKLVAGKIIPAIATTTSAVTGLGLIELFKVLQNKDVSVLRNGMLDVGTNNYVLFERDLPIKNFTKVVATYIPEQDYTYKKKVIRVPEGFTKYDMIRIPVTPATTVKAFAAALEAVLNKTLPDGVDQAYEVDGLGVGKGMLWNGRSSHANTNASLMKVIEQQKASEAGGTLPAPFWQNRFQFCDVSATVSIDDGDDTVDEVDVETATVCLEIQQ
Kind of experiment: Leishmania donovani Ubiquitin Activating Enzyme (LdE1). In kind it is functional. As to conditions: 30 µM.

Experiment [3] has as its target Sialic acid-binding Ig-like lectin 9 (Homo sapiens) (UniProt Q9Y336). Kind of experiment: Hs-Siglec9 ALPHAscreen SOP 20170721. As to conditions: 10 µM.
The next experiment relates to Trypanosoma cruzi. Briefly: Trypanosoma cruzi phosphomannomutase and mannose-1-phosphate guanylyltransferase assay. The format is functional. As to conditions: 10 µM.
Experiment [4] deals with T2, Arginase-2, mitochondrial (Homo sapiens) (UniProt P78540).
T2 sequence (whole entry): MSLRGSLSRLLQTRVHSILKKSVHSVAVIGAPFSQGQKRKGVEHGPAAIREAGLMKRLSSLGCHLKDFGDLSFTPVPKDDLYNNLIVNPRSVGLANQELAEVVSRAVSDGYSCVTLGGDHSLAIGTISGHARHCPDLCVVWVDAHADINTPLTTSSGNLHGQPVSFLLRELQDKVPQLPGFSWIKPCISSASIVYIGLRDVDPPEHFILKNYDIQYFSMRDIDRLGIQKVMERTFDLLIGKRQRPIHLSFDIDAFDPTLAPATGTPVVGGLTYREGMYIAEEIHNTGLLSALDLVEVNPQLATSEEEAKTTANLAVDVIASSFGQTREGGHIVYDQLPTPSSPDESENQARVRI
Kind of experiment: in vitro enzyme assay to detect the production of urea directly proportional to the activity of Arginase II. Also: in the data most compounds retested in dose-response had high values. The format is functional. As to conditions: 33.3 µM.

Experiment [5] has as its target T3, Proteasome subunit beta (Trypanosoma cruzi) (UniProt O96673).
T3 sequence (whole entry): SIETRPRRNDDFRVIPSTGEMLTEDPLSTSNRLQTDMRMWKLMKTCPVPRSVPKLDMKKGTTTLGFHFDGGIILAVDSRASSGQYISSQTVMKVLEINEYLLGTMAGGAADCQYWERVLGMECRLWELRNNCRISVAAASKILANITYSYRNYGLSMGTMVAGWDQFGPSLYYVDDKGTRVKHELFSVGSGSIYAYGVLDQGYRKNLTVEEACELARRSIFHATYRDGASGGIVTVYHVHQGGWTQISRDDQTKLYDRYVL
Kind of experiment: Trypanosoma cruzi proteasome chymotrypsin-like activity (TcProtChymo) assay. Also: in the data most compounds retested in dose-response had high values. In kind it is functional. As to conditions: 9.37 µM.

The species named for a further experiment is Homo sapiens. Briefly: To identify inhibition of the IFN signalling (Jak-Stat) pathway via expression of an eGFP reporter gene under the control of an IFN-stimulated response element (ISRE) containing MxA promoter. The format is functional. As to conditions: 30 µM. (In general: In a reporter assay the amount or activity of a reporter protein is the signal.)

In experiment [6] the target is T4, Tyrosyl-tRNA synthetase, putative (Trypanosoma cruzi (strain CL Brener)) (UniProt Q4DSP6).
T4 sequence (whole entry): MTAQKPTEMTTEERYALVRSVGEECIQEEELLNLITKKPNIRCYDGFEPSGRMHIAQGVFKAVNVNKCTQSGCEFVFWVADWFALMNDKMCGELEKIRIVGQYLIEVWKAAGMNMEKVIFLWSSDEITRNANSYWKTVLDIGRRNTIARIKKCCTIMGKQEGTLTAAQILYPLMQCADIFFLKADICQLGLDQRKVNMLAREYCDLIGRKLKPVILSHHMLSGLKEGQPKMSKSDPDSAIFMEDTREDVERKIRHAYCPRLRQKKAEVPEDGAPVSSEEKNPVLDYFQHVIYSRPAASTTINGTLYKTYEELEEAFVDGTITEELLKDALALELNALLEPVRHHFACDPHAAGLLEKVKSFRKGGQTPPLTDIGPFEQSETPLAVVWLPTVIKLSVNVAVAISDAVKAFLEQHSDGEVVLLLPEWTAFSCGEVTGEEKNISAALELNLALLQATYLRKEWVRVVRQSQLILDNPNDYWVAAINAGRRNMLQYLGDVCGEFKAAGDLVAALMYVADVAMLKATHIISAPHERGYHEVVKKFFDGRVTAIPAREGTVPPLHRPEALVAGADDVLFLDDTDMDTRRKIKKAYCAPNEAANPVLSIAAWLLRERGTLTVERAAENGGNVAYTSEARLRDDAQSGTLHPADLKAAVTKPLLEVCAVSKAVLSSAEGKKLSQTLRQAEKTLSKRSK
Kind of experiment: Trypanosoma cruzi tyrosyl tRNA synthetase (TcYRS) _High Tyrosine SOP. Also: in the data most compounds retested in dose-response had high values. The format is functional. As to conditions: 30 µM.

Experiment [7] addresses T4, Tyrosyl-tRNA synthetase, putative (Trypanosoma cruzi (strain CL Brener)). Briefly: Trypanosoma cruzi tyrosyl tRNA synthetase (TcYRS) SOP. In kind it is functional. As to conditions: 30 µM.
For experiment [8], the target named is Chromo domain-containing protein 1 (Saccharomyces cerevisiae (strain ATCC 204508 / S288c) (Baker's yeast)) (UniProt P32657). Briefly: ScCHD-1 Enzyme Inhibition Assay. Also: in the data most compounds retested in dose-response had high values. As to conditions: 30 µM. The format is functional.
Sequence of Chromo domain-containing protein 1 (Saccharomyces cerevisiae (strain ATCC 204508 / S288c) (Baker's yeast)) (P32657 whole entry, the tested form may be a part): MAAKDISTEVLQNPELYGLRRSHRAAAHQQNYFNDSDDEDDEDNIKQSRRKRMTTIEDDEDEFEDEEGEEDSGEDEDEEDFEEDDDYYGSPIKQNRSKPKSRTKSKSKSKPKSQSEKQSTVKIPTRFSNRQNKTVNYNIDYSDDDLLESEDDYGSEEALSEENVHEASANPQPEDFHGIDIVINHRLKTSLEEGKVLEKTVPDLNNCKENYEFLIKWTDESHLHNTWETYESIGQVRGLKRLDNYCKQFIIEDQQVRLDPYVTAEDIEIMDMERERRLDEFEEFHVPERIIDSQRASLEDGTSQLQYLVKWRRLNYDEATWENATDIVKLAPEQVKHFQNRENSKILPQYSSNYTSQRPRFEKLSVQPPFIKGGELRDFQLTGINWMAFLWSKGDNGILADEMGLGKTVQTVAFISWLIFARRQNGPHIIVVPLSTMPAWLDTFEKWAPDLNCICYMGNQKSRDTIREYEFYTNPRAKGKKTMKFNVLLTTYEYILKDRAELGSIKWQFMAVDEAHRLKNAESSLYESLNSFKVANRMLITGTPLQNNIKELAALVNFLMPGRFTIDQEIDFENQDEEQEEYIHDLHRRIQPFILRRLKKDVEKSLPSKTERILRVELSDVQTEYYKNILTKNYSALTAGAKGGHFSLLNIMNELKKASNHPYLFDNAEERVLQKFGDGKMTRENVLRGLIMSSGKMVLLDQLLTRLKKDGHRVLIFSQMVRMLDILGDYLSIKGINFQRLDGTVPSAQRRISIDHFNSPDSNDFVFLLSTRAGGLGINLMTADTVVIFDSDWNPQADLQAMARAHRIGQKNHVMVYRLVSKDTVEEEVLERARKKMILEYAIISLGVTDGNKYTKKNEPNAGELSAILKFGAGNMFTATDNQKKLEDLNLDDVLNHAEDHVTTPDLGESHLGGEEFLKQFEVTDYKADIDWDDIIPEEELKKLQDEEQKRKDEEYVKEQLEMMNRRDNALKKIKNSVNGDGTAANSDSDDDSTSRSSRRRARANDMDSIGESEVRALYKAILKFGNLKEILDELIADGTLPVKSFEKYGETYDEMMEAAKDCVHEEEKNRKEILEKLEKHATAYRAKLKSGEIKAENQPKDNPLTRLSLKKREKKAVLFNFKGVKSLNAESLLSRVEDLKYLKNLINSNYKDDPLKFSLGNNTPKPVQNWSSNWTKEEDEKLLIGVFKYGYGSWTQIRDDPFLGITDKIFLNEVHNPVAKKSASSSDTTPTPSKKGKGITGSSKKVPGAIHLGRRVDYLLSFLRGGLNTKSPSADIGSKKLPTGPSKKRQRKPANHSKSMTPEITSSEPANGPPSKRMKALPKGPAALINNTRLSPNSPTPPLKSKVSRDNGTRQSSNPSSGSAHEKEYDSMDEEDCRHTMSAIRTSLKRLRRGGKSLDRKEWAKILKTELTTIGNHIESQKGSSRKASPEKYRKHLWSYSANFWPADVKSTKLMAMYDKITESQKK

Molecules are shown by their SMILES. For part of these data: Measured potencies and affinities stand elsewhere.

Sequence of Sialic acid-binding Ig-like lectin 9 (Homo sapiens) (Q9Y336 whole entry): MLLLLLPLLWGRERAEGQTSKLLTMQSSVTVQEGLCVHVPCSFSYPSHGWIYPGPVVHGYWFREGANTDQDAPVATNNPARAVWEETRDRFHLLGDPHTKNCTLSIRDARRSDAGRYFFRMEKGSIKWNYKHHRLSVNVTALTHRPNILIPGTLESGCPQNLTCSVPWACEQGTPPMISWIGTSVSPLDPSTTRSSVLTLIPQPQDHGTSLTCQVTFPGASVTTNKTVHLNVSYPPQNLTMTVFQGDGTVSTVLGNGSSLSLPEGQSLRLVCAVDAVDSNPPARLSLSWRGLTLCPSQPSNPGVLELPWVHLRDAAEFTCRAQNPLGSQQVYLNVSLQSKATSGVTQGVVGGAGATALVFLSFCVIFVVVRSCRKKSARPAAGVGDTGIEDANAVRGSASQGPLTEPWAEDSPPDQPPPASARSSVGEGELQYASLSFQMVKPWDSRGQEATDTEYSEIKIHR
Sequence of Protein translocase subunit SecA (Escherichia coli (strain K12)) (P10408 whole entry): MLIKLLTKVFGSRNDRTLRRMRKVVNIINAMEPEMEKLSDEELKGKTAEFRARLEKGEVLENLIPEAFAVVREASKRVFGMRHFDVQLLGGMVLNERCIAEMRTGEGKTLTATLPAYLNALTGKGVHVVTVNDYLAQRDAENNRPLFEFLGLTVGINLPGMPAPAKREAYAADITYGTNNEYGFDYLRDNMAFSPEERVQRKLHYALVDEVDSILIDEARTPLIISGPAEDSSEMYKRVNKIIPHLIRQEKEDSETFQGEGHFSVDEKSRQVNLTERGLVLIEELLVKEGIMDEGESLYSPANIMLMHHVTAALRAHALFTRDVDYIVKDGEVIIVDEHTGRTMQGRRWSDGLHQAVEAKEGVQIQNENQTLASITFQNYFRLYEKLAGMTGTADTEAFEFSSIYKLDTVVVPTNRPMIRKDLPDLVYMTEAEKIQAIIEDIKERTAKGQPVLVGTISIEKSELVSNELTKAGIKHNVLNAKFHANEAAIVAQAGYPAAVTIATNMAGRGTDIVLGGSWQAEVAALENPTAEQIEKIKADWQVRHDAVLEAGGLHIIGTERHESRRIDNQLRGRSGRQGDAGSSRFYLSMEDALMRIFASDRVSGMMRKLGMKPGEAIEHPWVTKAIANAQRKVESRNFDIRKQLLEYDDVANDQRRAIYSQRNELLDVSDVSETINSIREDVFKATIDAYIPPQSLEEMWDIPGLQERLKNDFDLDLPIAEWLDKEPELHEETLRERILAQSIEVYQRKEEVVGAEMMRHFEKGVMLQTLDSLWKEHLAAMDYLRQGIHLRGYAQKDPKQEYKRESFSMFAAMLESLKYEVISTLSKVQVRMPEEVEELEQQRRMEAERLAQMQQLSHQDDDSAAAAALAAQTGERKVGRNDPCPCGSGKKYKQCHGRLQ

For `Cc1cc(S(=O)(=O)N2CCc3ccc(F)cc32)cc(C(=O)O)c1C`, the Percent Effect in experiment [1] was -5.32%; in [2], 0%; in experiment [3], 7.12%; in the experiment on Trypanosoma cruzi it was -1.81%; in [4], -3.99%; in experiment [5] it was 6.87%. In addition, the Percent Effect is -3.81% in the experiment listed under Homo sapiens, -15.3% in [6], -28.2% in experiment [7] and -9.5% in experiment [8].
Turning to `COc1ccccc1CC(=O)N1CC[C@@]2(CCCO2)[C@@H](OC)C1`, the Percent Effect in experiment [1] is -3.82%; in [2] it was 4%; in [3], -4.43%; in the experiment on Trypanosoma cruzi, -3.35%; in [4] it was -9.29%; in experiment [5], 6.4%. Further, the Percent Effect is 14.4% in the experiment filed under Homo sapiens, -1.06% in experiment [6], 5% in experiment [7] and -24.2% in experiment [8].
On to `COc1ncc(C2(O)CCN(Cc3cccs3)CC2)c(OC)n1`, for which the Percent Effect in [1] is -5.49%; in experiment [2] it was 22.7%; in [3], -1.28%; with Trypanosoma cruzi, 2.76%; in experiment [4], -3.54%; in experiment [5], 11.2%. In addition, the Percent Effect in the experiment listed under Homo sapiens was 4.21%; in experiment [6], 8.47%; in [7] it was 20%; in [8] it was -25.5%.
For the molecule `c1csc(CN2CCOCC3(CCN(C4CCOCC4)C3)C2)n1` (stereo not given), the Percent Effect in [1] was -5.6%; in experiment [2], 6.49%; in experiment [3], -3.43%; with Trypanosoma cruzi, -4.77%; in [4] it was -5.67%; in experiment [5], 16.9%. The Percent Effect in the experiment filed under Homo sapiens was -1.84%; in experiment [6], 2.63%; in experiment [7], -2.56%; in [8], -0.251%.
Turning to `COC(=O)C1CCN(C(=O)c2ccc(N(C)S(C)(=O)=O)c(C)c2)CC1`, the Percent Effect in experiment [1] is -3.72%; in [2], -2.7%; in experiment [3], -4.09%; with Trypanosoma cruzi it was -31.3%; in [4], -1.75%; in experiment [5], 13.7%. Moreover, the Percent Effect in the experiment filed under Homo sapiens was -11.3%; in experiment [6], 2.66%; in [7] it was 2.44%; in experiment [8], 3.29%.
As to `COCCN1CCCC12CCN(C(=O)CC1CCCC1)CC2`, the Percent Effect in experiment [1] was -1.94%; in [2], -3.9%; in experiment [3], 0.315%; with Trypanosoma cruzi, 2.44%; in experiment [4] it was 0%; in experiment [5] it was -0.0858%. Moreover, the Percent Effect in the experiment listed under Homo sapiens was 16.7%; in [6] it was 5.8%; in experiment [7] it was 12.5%; in experiment [8] it was -2.58%.
As to `Cc1nc(C)n(CC2CCCN2Cc2cn3ccsc3n2)n1` (stereo not given), the Percent Effect in experiment [1] is 1.01%; in experiment [2], 12.8%; in [3] it was -7.58%; in the experiment with Trypanosoma cruzi, -2.72%; in [4] it was -1.23%; in experiment [5], 19%. In addition, the Percent Effect in the experiment listed under Homo sapiens is 27.5%; in experiment [6], 3.35%; in experiment [7], 13.2%; in experiment [8] it was -5.22%.
On to `CC(c1cccc(S(N)(=O)=O)c1)N(C)CCOc1ccccc1` (stereo not given), for which the Percent Effect in experiment [1] is -0.74%; in experiment [2] it was -15.6%; in experiment [3] it was 10.5%; in the experiment on Trypanosoma cruzi, -4.48%; in [4], -5.12%; in [5], 2.1%. The Percent Effect in the experiment listed under Homo sapiens is 14.4%; in [6], -1.96%; in experiment [7], -2.35%; in [8], 1.25%.
For `Cc1nn(-c2ccccc2)cc1C(=O)N1CCCC(n2cccn2)C1` (stereo not given), the Percent Effect was -2.22% in experiment [1]; 13.3% in experiment [2]; 4.19% in experiment [3]; 1% in the experiment with Trypanosoma cruzi; 7.09% in experiment [4]; 9.07% in experiment [5]. The Percent Effect in the experiment listed under Homo sapiens was -2.62%; in [6], 4.74%; in [7] it was 12.8%; in experiment [8] it was -12.7%.
For the molecule `CS(=O)(=O)NCC1CCCN(C(=O)c2cc3ccccc3o2)C1` (stereo not given), the Percent Effect is -0.17% in [1]; 28.6% in experiment [2]; 3.25% in experiment [3]; 3.36% in the experiment with Trypanosoma cruzi; -9.22% in experiment [4]; 15.1% in experiment [5]. In addition, the Percent Effect in the experiment listed under Homo sapiens was 11.5%; in [6], 5.88%; in experiment [7] it was 23.5%; in experiment [8], -10.2%.
On to `COc1cc(C(=O)N2CCCS2(=O)=O)cc(Cl)c1OC`, for which the Percent Effect in [1] was -4.13%; in experiment [2], 24%; in experiment [3], 3.41%; in the experiment on Trypanosoma cruzi, -0.602%; in experiment [4], -4.88%; in experiment [5] it was 9.07%. Moreover, the Percent Effect in the experiment filed under Homo sapiens is 7.8%; in experiment [6], 4.74%; in [7] it was 15.4%; in experiment [8], -12.8%.
For the molecule `CCn1ncc(Br)c1CN(C)S(=O)(=O)c1ccc(C)cc1`, the Percent Effect in experiment [1] was 0.567%; in experiment [2] it was 6.67%; in experiment [3], -0.565%; in the experiment on Trypanosoma cruzi, 3.35%; in experiment [4], 6.2%; in experiment [5], 15.3%. Also, the Percent Effect is 14% in the experiment listed under Homo sapiens, 4.23% in experiment [6], 10% in [7] and -22% in experiment [8].
